aSyn 5UTR act – Activators working through SNCA 5'UTR binding (MLPCN); activity score, % (tested at 7.5 µM), hits read low; hit rate 7.1% among 300,000; alpha-synuclein 5'UTR reporter, activators screen; in the data active = activity score below about -60%
Hits are given with their value; 0 = inactive. Not all results are given here.

SMILES	aSyn 5UTR act
CC(=O)N1CCC(=NNC(=O)c2cccs2)CC1	-114.8
CN1CCN(C(c2ccc(Br)cc2)c2cc(Cl)c3cccnc3c2O)CC1 (stereo not given)	0
COc1ccc(NC(=O)CCC(=O)Nc2ccc3nc(N4CCOCC4)cc(C)c3c2)c(OC)c1	-94
Cc1nn(-c2nnc(NC3CCCCC3)nn2)c(C)c1Br	-165
O=C(Nc1ccccn1)c1ccc(S(=O)(=O)N2CCCCC2)cc1	-121.0
COc1ccccc1OC(=O)Nc1ccc(Cl)cc1	-83.2
CN(CC(=O)N1CCCCCC1)S(=O)(=O)c1ccccc1	-67.8
Cc1ccccc1NC(=O)Nc1ccc2c(c1)OCO2	-129
CCN=c1scc(-c2ccco2)n1/N=C/c1ccc(O)cc1	-173
COc1cc(/C=N/Nc2nc3ccccc3[nH]2)cc(OC)c1O	-100
COc1ccc2c(C)c(C)c(=O)oc2c1OC	-84
Cc1nc(-c2ccc(C(=O)Nc3cccc(Br)c3)cc2)cs1	-142.8
O=C(c1ccc(S(=O)(=O)Cc2cc(F)ccc2F)c([N+](=O)[O-])c1)N1CCCCC1	-102
O=S(=O)(Nc1cccc(-c2ccc(N3CCCCCC3)nn2)c1)c1ccc(F)cc1	-145.9
CCOC(=O)c1cnc2c(-c3cccc(Br)c3)cnn2c1C	-127
Cc1cc(C)n(CC(O)COc2ccc3ccccc3c2)n1 (stereo not given)	-114
C=CCOc1c(Br)cc(/C=N/Nc2ccc(C(=O)O)cc2)cc1OCC	-123
Cc1ccc(C(=O)Nc2ccc(OCc3ccccc3)cc2)s1	-107
Cc1ccc(O)c(C2=NNC(c3ccc(Cl)cc3)C2)c1 (stereo not given)	-127.6
CC(C)(C)c1ccc(C(=O)NCC(=O)N2CCCC2)cc1	-74
O=C1/C(=C/c2ccc(N3CCOCC3)o2)SC(=Nc2ccccc2)N1CCc1c[nH]c2ccccc12	-121
CSc1nccc(N/N=C/c2ccccc2)n1	-157.7
COc1ccc(OCc2cc(C(=O)N(Cc3nccn3C)C(C)C)no2)c2ccccc12	-70.1
S=C(N/N=C/c1ccccc1Cl)Nc1ccccc1	-106
CC1(c2ccc([N+](=O)[O-])cc2)Nc2ccccc2S1 (stereo not given)	-83.2
SMILES	aSyn 5UTR act
O=C(CC(=O)c1ccccc1)Nc1ccccc1C(F)(F)F	-63.4
Oc1ccc(Br)cc1-c1ccn[nH]1	-69
O=C(Nc1cc2cc([N+](=O)[O-])ccc2oc1=O)c1cccs1	-75.9
CCOc1cc(/C=N/Nc2ccc(C(=O)O)cc2)ccc1OC(=O)c1ccccc1C	-91
Cn1c(NC(=O)/C=C/c2ccccc2)cc(=O)n(C)c1=O	-253
O=C(Nc1ccccc1F)n1ncc2cc(Cl)ccc21	-73
CCc1cccc2c(C(=O)COC(=O)c3ccccc3)c[nH]c12	-186.1
CC(/C=C/c1ccccc1F)=N\NC(=O)C(C)C	-78
O=C(Nc1ccc2c(c1)OCO2)N1CCCc2ccccc21	-102.8
COc1ccccc1C(=O)NNC(=O)c1cccc(C)c1	-138.5
CCC(=O)c1ccc(OCC(O)Cn2nnc3ccccc32)cc1 (stereo not given)	-74
Nc1ccc2oc(-c3ccccc3Cl)nc2c1	0
COc1ccc(CC(=O)Nc2ccc(-c3cn4ccccc4n3)cc2)cc1	-124
COc1ccc(Nc2ccc(OC)cc2)cc1	-105
CCc1ccc(-c2cn3nc(C)c(C)nc3n2)cc1	0
Cc1cc(-n2c(C)cc(C(=O)CCl)c2C)no1	0
CCCCOc1ccccc1C1CC(=O)NC2=C1C(=O)CCC2 (stereo not given)	0
COc1ccc(-c2nn(-c3ccccc3)cc2C#N)cc1	-126.0
O=C(c1cnsn1)N1CCC(CO)(Cc2cccc(F)c2)CC1	-138
Cc1csc(NC(=O)c2ccc3c(c2)OCO3)n1	-81
Oc1ccc(-c2csc(-c3c[nH]c4ccccc34)n2)c(O)c1	-323
COc1cc2oc(-c3ccc(O)cc3)cc(=O)c2c(O)c1OC	-73
CC(C)CCn1c(SCc2ccc(Cl)cc2)nc2c1c(=O)[nH]c(=O)n2C	0
O=c1[nH]c(Cc2cccs2)nc2scc(-c3ccc(Cl)cc3)c12	-76.8
C/C(=N/NC(=O)c1cccs1)c1cccc(N)c1	-86.4
SMILES	aSyn 5UTR act
CCOc1cc(/C=C/C(=O)c2ccc(O)cc2)ccc1OCC(=O)N(C)C	-94
OCC1CCCN(C(=S)NCCc2ccccc2)C1 (stereo not given)	-106
CCN=C1S/C(=C\c2ccc(O)c(OCC)c2)C(=O)N1CC	0
COc1ccc(S(=O)(=O)n2ccc(-c3cnc(-c4ccccc4)s3)n2)cc1	-140
O=S(=O)(Nc1ccc(F)cc1Cl)c1ccc(-c2cnc(C3CC3)o2)cc1	0
COc1cc(C(=O)N2CCN(c3cc(Cl)ccc3Cl)CC2)cc(OC)c1OC	0
COc1cccc(-c2ccc(SCc3ccccn3)nn2)c1	-84
Cc1c(/C(O)=C2\C(=O)C(=O)N(CCN(C)C)C2c2ccco2)cnn1-c1ccccc1 (stereo not given)	-78
CN(CCc1ccccc1)C(=O)c1cc(COc2ccc(F)cc2Cl)on1	-82
O=C(NC1CC(=O)c2sccc21)c1ccc(Cl)cc1Cl (stereo not given)	-86.6
O=C(CSC(=S)N1CCSCC1)c1ccccc1	-94
Cc1cc(O)ccc1Nc1nc2ccccc2nc1Nc1ccc(O)cc1C	-106
N/C(=N\OC(=O)COc1ccc(Br)cc1Cl)c1cccnc1	-154.5
CCOc1ccc(NC(=S)NC(=O)/C=C/c2ccc(Br)cc2)c([N+](=O)[O-])c1	-78.7
COCCNc1oc(/C=C/c2ccccc2)nc1C#N	-146
Cc1cc(C)c(C#N)c(SCC(=O)Nc2nonc2N)n1	-87
Cn1c(CN2CCCC2)nc2cc(NC(=O)c3cccs3)ccc21	-76.4
Clc1ccc2oc(-c3ccccn3)nc2c1	-147
CC1(C)Cc2c(c(N3CCOCC3)nc3snc(N)c23)CO1	-169
Cc1nc(CC(=O)Nc2nc(-c3ccccc3)cs2)cs1	-66
CCCc1ccc(OCc2ccc(C(=O)O)o2)c(OC)c1	-94
COc1cccc(-c2nnc(NC(=O)c3cccs3)s2)c1	-119
CCOc1ccc(-c2nc3ccccc3c(=O)o2)cc1	-63
COc1ccc(O)c(-c2cc(-c3cccc(Br)c3)n[nH]2)c1	-132
Cc1cc(O)c(C(=O)/C=C/c2ccc(Cl)cc2)c(=O)o1	-172
SMILES	aSyn 5UTR act
Cc1ccc(C(=O)c2cc([N+](=O)[O-])ccc2N2CCN(C)CC2)cc1	0
CN(C)c1ccc(C(=S)NCc2ccco2)cc1	-68.7
CC(C)c1nc2sc3ccccc3c(=O)c2c(=O)n1Cc1ccccc1	0
CC(C)Cc1nnc(NC(=O)C23CC4CC(CC(C4)C2)C3)s1	-103
CC#CC#Cc1cccc(=O)o1	-116
CC(=O)c1ccc(NC(=O)Cc2cccs2)cc1	-84
C=CCOC(=O)c1c(C)nc2cc3c(cc2c1C)OCO3	-100.7
Cc1ccc(C(=O)N/N=C/c2ccc(-c3cccc(C(F)(F)F)c3)o2)cn1	0
CCCN1CCC(=NNc2ccc(S(=O)(=O)N(CC)CC)cc2[N+](=O)[O-])CC1	0
CCOC(=O)Nc1ccc(Cc2ccncc2)cc1	-63
